Test results published in the supplement of paper PMC4466140.

B1: unnamed (peptide)
chain: NMLKKKPLKKPLKRF

target: AgAbp1; test: SPOT peptide array binding signal intensity (averaged, normalized) (arbitrary units (background-subtracted, floor 0; scale differs between SH3 domains)); higher = stronger binding of the SH3 domain to the peptide
Outline: (§1)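 E. coli BL21(DE3) was used to express GST-fused SH3 domains from four yeast species, which were then purified on glutathione Sepharose. These were incubated at 10 μg/ml in TBS-based blocking buffer overnight at 4°C on cellulose membranes carrying synthetic 15-mer peptides, in which cysteines were replaced by serines. Binding signal is the replicate average of normalized, background-subtracted spot intensity, in arbitrary units that differ between domains.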

| Binder | SPOT peptide array binding signal intensity |
| --- | --- |
| B1 | 2990 |

target: AgBbc1; test: as above
Outline: as §1

| Binder | SPOT peptide array binding signal intensity |
| --- | --- |
| B1 | 12.5 |

target: AgBem1-D1; test: as above
Outline: as §1

| Binder | SPOT peptide array binding signal intensity |
| --- | --- |
| B1 | 382 |

target: AgBzz1-D1; test: as above
Outline: as §1

| Binder | SPOT peptide array binding signal intensity |
| --- | --- |
| B1 | 48 |

target: AgBzz1-D2; test: as above
Outline: as §1

| Binder | SPOT peptide array binding signal intensity |
| --- | --- |
| B1 | 48 |

target: AgCyk3; test: as above
Outline: as §1

| Binder | SPOT peptide array binding signal intensity |
| --- | --- |
| B1 | 1 |

target: AgFus1; test: as above
Outline: as §1

| Binder | SPOT peptide array binding signal intensity |
| --- | --- |
| B1 | 450 |

target: AgHof1; test: as above
Outline: as §1

| Binder | SPOT peptide array binding signal intensity |
| --- | --- |
| B1 | 75 |

target: AgHse1; test: as above
Outline: as §1

| Binder | SPOT peptide array binding signal intensity |
| --- | --- |
| B1 | 924 |

target: AgLsb1; test: as above
Outline: as §1

| Binder | SPOT peptide array binding signal intensity |
| --- | --- |
| B1 | 1 |

target: AgLsb4; test: as above
Outline: as §1

| Binder | SPOT peptide array binding signal intensity |
| --- | --- |
| B1 | 84 |

target: AgMyo5; test: as above
Outline: as §1

| Binder | SPOT peptide array binding signal intensity |
| --- | --- |
| B1 | ≤ 0 |

target: AgNbp2; test: as above
Outline: as §1

| Binder | SPOT peptide array binding signal intensity |
| --- | --- |
| B1 | 275 |

target: AgRvs167; test: as above
Outline: as §1

| Binder | SPOT peptide array binding signal intensity |
| --- | --- |
| B1 | 6.17 |

target: AgSho1; test: as above
Outline: as §1

| Binder | SPOT peptide array binding signal intensity |
| --- | --- |
| B1 | 363 |

target: AgSla1-D1-D2; test: as above
Outline: as §1

| Binder | SPOT peptide array binding signal intensity |
| --- | --- |
| B1 | 415 |

target: AgSla1-D3; test: as above
Outline: as §1

| Binder | SPOT peptide array binding signal intensity |
| --- | --- |
| B1 | 10 |

target: CaAbp1-D1; test: as above
Outline: as §1

| Binder | SPOT peptide array binding signal intensity |
| --- | --- |
| B1 | 2870 |

target: CaAbp1-D2; test: as above
Outline: as §1

| Binder | SPOT peptide array binding signal intensity |
| --- | --- |
| B1 | 4760 |

target: CaBbc1; test: as above
Outline: as §1

| Binder | SPOT peptide array binding signal intensity |
| --- | --- |
| B1 | 98.5 |

target: CaBem1-D1; test: as above
Outline: as §1

| Binder | SPOT peptide array binding signal intensity |
| --- | --- |
| B1 | 268 |

target: CaBzz1-D1; test: as above
Outline: as §1

| Binder | SPOT peptide array binding signal intensity |
| --- | --- |
| B1 | 208 |

target: CaBzz1-D2; test: as above
Outline: as §1

| Binder | SPOT peptide array binding signal intensity |
| --- | --- |
| B1 | 225 |

target: CaCyk3; test: as above
Outline: as §1

| Binder | SPOT peptide array binding signal intensity |
| --- | --- |
| B1 | 18 |

target: CaFus1; test: as above
Outline: as §1

| Binder | SPOT peptide array binding signal intensity |
| --- | --- |
| B1 | 2320 |

target: CaHof1; test: as above
Outline: as §1

| Binder | SPOT peptide array binding signal intensity |
| --- | --- |
| B1 | ≤ 0 |

target: CaHse1; test: as above
Outline: as §1

| Binder | SPOT peptide array binding signal intensity |
| --- | --- |
| B1 | 226 |

target: CaLsb1; test: as above
Outline: as §1

| Binder | SPOT peptide array binding signal intensity |
| --- | --- |
| B1 | 4.5 |

target: CaLsb4; test: as above
Outline: as §1

| Binder | SPOT peptide array binding signal intensity |
| --- | --- |
| B1 | 506 |

target: CaMyo5; test: as above
Outline: as §1

| Binder | SPOT peptide array binding signal intensity |
| --- | --- |
| B1 | 27.5 |

target: CaNbp2; test: as above
Outline: as §1

| Binder | SPOT peptide array binding signal intensity |
| --- | --- |
| B1 | 438 |

target: CaRvs167; test: as above
Outline: as §1

| Binder | SPOT peptide array binding signal intensity |
| --- | --- |
| B1 | 47.7 |

target: CaRvs167-3; test: as above
Outline: as §1

| Binder | SPOT peptide array binding signal intensity |
| --- | --- |
| B1 | 44 |

target: CaSho1; test: as above
Outline: as §1

| Binder | SPOT peptide array binding signal intensity |
| --- | --- |
| B1 | 612 |

target: CaSla1-D1-D2; test: as above
Outline: as §1

| Binder | SPOT peptide array binding signal intensity |
| --- | --- |
| B1 | 586 |

target: CaSla1-D3; test: as above
Outline: as §1

| Binder | SPOT peptide array binding signal intensity |
| --- | --- |
| B1 | 370 |

target: ScAbp1; test: as above
Outline: as §1

| Binder | SPOT peptide array binding signal intensity |
| --- | --- |
| B1 | 1040 |

target: ScBbc1; test: as above
Outline: as §1

| Binder | SPOT peptide array binding signal intensity |
| --- | --- |
| B1 | 1.5 |

target: ScBem1-D1; test: as above
Outline: as §1

| Binder | SPOT peptide array binding signal intensity |
| --- | --- |
| B1 | 31 |

target: ScBzz1-D1; test: as above
Outline: as §1

| Binder | SPOT peptide array binding signal intensity |
| --- | --- |
| B1 | 10 |

target: ScBzz1-D2; test: as above
Outline: as §1

| Binder | SPOT peptide array binding signal intensity |
| --- | --- |
| B1 | 22 |

target: ScCyk3; test: as above
Outline: as §1

| Binder | SPOT peptide array binding signal intensity |
| --- | --- |
| B1 | 28 |

target: ScFus1; test: as above
Outline: as §1

| Binder | SPOT peptide array binding signal intensity |
| --- | --- |
| B1 | 648 |

target: ScHof1; test: as above
Outline: as §1

| Binder | SPOT peptide array binding signal intensity |
| --- | --- |
| B1 | 0.25 |

target: ScHse1; test: as above
Outline: as §1

| Binder | SPOT peptide array binding signal intensity |
| --- | --- |
| B1 | 1740 |

target: ScLsb1; test: as above
Outline: as §1

| Binder | SPOT peptide array binding signal intensity |
| --- | --- |
| B1 | 1 |

target: ScLsb2; test: as above
Outline: as §1

| Binder | SPOT peptide array binding signal intensity |
| --- | --- |
| B1 | 1 |

target: ScLsb3; test: as above
Outline: as §1

| Binder | SPOT peptide array binding signal intensity |
| --- | --- |
| B1 | 340 |

target: ScLsb4; test: as above
Outline: as §1

| Binder | SPOT peptide array binding signal intensity |
| --- | --- |
| B1 | 94 |

target: ScMyo3; test: as above
Outline: as §1

| Binder | SPOT peptide array binding signal intensity |
| --- | --- |
| B1 | 2 |

target: ScMyo5; test: as above
Outline: as §1

| Binder | SPOT peptide array binding signal intensity |
| --- | --- |
| B1 | ≤ 0 |

target: ScNbp2; test: as above
Outline: as §1

| Binder | SPOT peptide array binding signal intensity |
| --- | --- |
| B1 | 552 |

target: ScPex13; test: as above
Outline: as §1

| Binder | SPOT peptide array binding signal intensity |
| --- | --- |
| B1 | 194 |

target: ScRvs167; test: as above
Outline: as §1

| Binder | SPOT peptide array binding signal intensity |
| --- | --- |
| B1 | 7 |

target: ScSho1; test: as above
Outline: as §1

| Binder | SPOT peptide array binding signal intensity |
| --- | --- |
| B1 | 1720 |

target: ScSla1-D1-D2; test: as above
Outline: as §1

| Binder | SPOT peptide array binding signal intensity |
| --- | --- |
| B1 | 616 |

target: ScSla1-D3; test: as above
Outline: as §1

| Binder | SPOT peptide array binding signal intensity |
| --- | --- |
| B1 | 261 |

target: SpAbp1-D1; test: as above
Outline: as §1

| Binder | SPOT peptide array binding signal intensity |
| --- | --- |
| B1 | 1740 |

target: SpBbc1; test: as above
Outline: as §1

| Binder | SPOT peptide array binding signal intensity |
| --- | --- |
| B1 | 4.25 |

target: SpBzz1-D1; test: as above
Outline: as §1

| Binder | SPOT peptide array binding signal intensity |
| --- | --- |
| B1 | 279 |

target: SpBzz1-D2; test: as above
Outline: as §1

| Binder | SPOT peptide array binding signal intensity |
| --- | --- |
| B1 | 48.2 |

target: SpCyk3; test: as above
Outline: as §1

| Binder | SPOT peptide array binding signal intensity |
| --- | --- |
| B1 | 7.5 |

target: SpHof1; test: as above
Outline: as §1

| Binder | SPOT peptide array binding signal intensity |
| --- | --- |
| B1 | 134 |

target: SpHof1-2; test: as above
Outline: as §1

| Binder | SPOT peptide array binding signal intensity |
| --- | --- |
| B1 | 26 |

target: SpHof1-3; test: as above
Outline: as §1

| Binder | SPOT peptide array binding signal intensity |
| --- | --- |
| B1 | 804 |

target: SpHse1; test: as above
Outline: as §1

| Binder | SPOT peptide array binding signal intensity |
| --- | --- |
| B1 | 772 |

target: SpLsb1; test: as above
Outline: as §1

| Binder | SPOT peptide array binding signal intensity |
| --- | --- |
| B1 | 31.8 |

target: SpLsb4; test: as above
Outline: as §1

| Binder | SPOT peptide array binding signal intensity |
| --- | --- |
| B1 | 388 |

target: SpMyo1; test: as above
Outline: as §1

| Binder | SPOT peptide array binding signal intensity |
| --- | --- |
| B1 | 21.8 |

target: SpNbp2; test: as above
Outline: as §1

| Binder | SPOT peptide array binding signal intensity |
| --- | --- |
| B1 | 536 |

target: SpPex13; test: as above
Outline: as §1

| Binder | SPOT peptide array binding signal intensity |
| --- | --- |
| B1 | 73.5 |

target: SpRvs167; test: as above
Outline: as §1

| Binder | SPOT peptide array binding signal intensity |
| --- | --- |
| B1 | 15.8 |

target: SpSla1-D1-D2; test: as above
Outline: as §1

| Binder | SPOT peptide array binding signal intensity |
| --- | --- |
| B1 | 9 |

target: SpSla1-D3; test: as above
Outline: as §1

| Binder | SPOT peptide array binding signal intensity |
| --- | --- |
| B1 | 106 |
